# PGK inhibitor – blocks T. brucei phosphoglycerate kinase; Potency, µM (top dose mostly 57.5 µM), hits mostly inhibitors; actives 0.043% (n = 380,000); PGK/GAPDH coupled, Kinase-Glo luminescence, 60 min; P07378; AID 602233; note: nearly all actives have a fitted effect of over 60% in size
#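 Recombinant glycosomal PGK reaction used 1,3-bisphosphoglycerate generated in-well by GAPDH (100nM final) in 100mM TEA pH 7.6, 5mM MgCl2, 0.01% Tween-20. After 60 minutes at room temperature, ATP was read by Kinase-Glo Plus luminescence end-point.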
# TDP1 block – inhibitors of human tyrosyl-DNA phosphodiesterase TDP1 | Q9NUW8 | recombinant TDP1, AlphaScreen DNA substrate cleavage | Potency, µM (top dose mostly 130 µM), actives largely listed as inhibitors | actives 0.28% (n = 350,000); note: nearly all actives have a fitted effect of over 40% in size
#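 Tdp1 1 nM final; 15 min RT w/ cpd; substrate 15 nM, 5 min; beads 10 ug/ml, 10 min; AlphaScreen read. Neg ctrl: no enzyme.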
# Tb PFK block – blocks T. brucei phosphofructokinase; actives 0.17% (n = 330,000); Potency, µM (top dose mostly 57.5 µM), usual class: inhibitors; T. brucei PFK, ADP-Glo luminescence; O15648; note: nearly all actives have a fitted effect of over 60% in size
#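 Activity is normalized to no-enzyme wells (full inhibition) and 1.25 nM enzyme wells (no inhibition). Reaction: 0.5 mM F6P, 0.1 mM ATP, 45 min RT, ADP-Glo luminescence; concentration-response curves fitted and classed by quality.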
# FEN1 inh – human FEN1 inhibition; actives 0.35% (n = 390,000); Potency, µM (highest dose often 114 µM), usual class: inhibitors; P39748; Recombinant FEN1 flap cleavage, fluorescence, 15 min; note: nearly all actives have a fitted effect of over 65% in size
#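 Recombinant FEN1 (10 nM) was preincubated with pin-transferred compounds for 15 min at room temperature, then flap DNA substrate (50 nM final) was added. Plates were read at 0 and 15 min, and normalized concentration–response data were fitted to a four-parameter Hill equation.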
# WRN helicase inh – inhibitors of human WRN helicase; Q14191; WRN helicase unwinding, fluorescent forked duplex, kinetic; Potency, µM (doses to about 114 µM), hits mostly inhibitors; actives 0.46% (n = 360,000); AID 651768; note: nearly all actives have a fitted effect of over 55% in size
#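 WRN at 20 nM final was preincubated with compound for 15 min at room temperature; reaction started with 100 nM forked duplex oligonucleotide carrying fluorophore and quencher plus 2 mM ATP (final). Unwinding followed kinetically by red fluorescence (ex 525/em 598 nm).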
# PI5P4K alpha inh – PI5P4K alpha (human) kinase inhibition. P48426. PI5P4Kalpha enzyme, ADP-Glo luminescence, 60 min; active compounds read low. max response, %. actives 1.2% (n = 330,000). AID 652105; active = max response of -50% or lower; inconclusive = between -30% and -50%; inactive = -30% or higher; note: value at the top dose of about 77 µM
#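 Single end-point luminescence (ADP-Glo) quantified ADP from PI5P4Kalpha turnover; ATP 5 microM final, 1 h at RT, 0.1% CHAPS and 0.28 mM EGTA in HEPES pH 7.4.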
# Hits are given with their value; n = inactive; u = inconclusive; x = no result shown; [ ] = remark or other dose. This is a sample that favours compounds with a hit; in the whole collection about 1.5% have one here. Unless noted, calls come from the whole dose curve; as a rule, active = well fitted curve in the direction sought with a large enough effect; inconclusive = small, poorly fitted or top-dose-only effect, or another doubt; inactive = no such curve, though single readings can be large; an effect the other way counts as inactive or inconclusive.
SMILES,PGK inhibitor,TDP1 block,Tb PFK block,FEN1 inh,WRN helicase inh,PI5P4K alpha inh
C[n+]1c(-c2ccccc2)cc2c(=Cc3ccccc3)c3ccccc3n21,n,x,x,u,u,-50
CC(=O)CSc1ncnc2scc(-c3ccc(F)cc3)c12,n,n,n,n,n,n
COc1cc2sc3cc(NCc4ccc(C)o4)ccc3c(=O)c2cc1OC,n,n,n,32µM,n[11.6 µM],n
C[N+]1(CC(=O)c2ccc(F)cc2)CCc2ccccc2C1 (centres undefined),x,x,x,n,x,x
c1csc(-c2nc3ccccn3c2NC2CCCCC2)c1,n,n,n,n,n,n
COc1ccc2[nH]c(O)c(N=NC(=O)Cc3cccs3)c2c1,n,n,n,n,n[11.6 µM],-69
CCOCc1nnc(NC(=O)c2cc(OC)c(OC)c(OC)c2)s1,n,n,n,n,n,n
O=C(O)c1cn(-c2ccccc2)nc1C(=O)O,n,n,n,n,n,-52
CCOc1cc(/C=C(\C#N)C(=O)Nc2cccc(C(=O)O)c2)ccc1OCc1ccc(Br)cc1,n,14µM,n,u,n[11.6 µM],n
COc1cc2c(cc1O)CCC1C2CC[C@]2(C)[C@@H](O)CC[C@@H]12 (some centres undefined),x,n,x,x,x,x
CC1(CC(=O)N/N=C/c2cc([N+](=O)[O-])c(O)cc2O)OCCO1,n,u,n,n,u,-64
CC(NC(=S)NC(=O)c1ccccc1Br)c1ccccc1 (centres undefined),n,x,n,n,n,-56
C/C(=N/NC(=O)c1ccco1)c1cccc(NC(=O)c2ccc(C)o2)c1,n,n,n,n,n,n
O=c1[nH]n2c(=O)c3c([nH]c2c1N=Nc1cccc(C(F)(F)F)c1)CCCC3,n,n,n,u,n,n
N#CCSc1nnc(N)s1,n,n,n,n,n,n
O=C1C=C(C2OC(CO)C(O)C2O)C(=O)N1 (centres undefined),n,x,x,n,n,-54
COc1ccc(OC)c(-c2nnc3n2N=C(c2c(OC)cccc2OC)CS3)c1,x,n,x,x,x,x
CC(=O)O[C@@]12CO[C@@H]1C[C@H](O)[C@@]1(C)C(=O)[C@H](O)C3=C(C)[C@@H](OC(=O)C(O)[C@@H](NC(=O)OC(C)(C)C)c4ccccc4)C[C@@](O)([C@@H](OC(=O)c4ccccc4)[C@H]21)C3(C)C (some centres undefined),x,x,x,n,x,x
Cc1ccc(C(=O)O)cc1-c1ccc(/C=C2\SC(=O)N(CC(=O)Nc3ccccc3)C2=O)o1,n,40µM,n,50µM,u,-56
O=c1c2ccccc2nc2c3ccccc3c(NCCN3CCOCC3)nn12,x,n,n,x,x,x
CCCC[n+]1c(/C=C/c2c(OC)cc(OC)cc2OC)ccc2ccccc21,x,x,x,20µM,x,x
O=c1cc(-c2ccsc2)oc2cc(-c3ccc4c(c3)OCO4)ccc12,n,7.1µM,n,n,25µM,n
O=C(Nc1ccc(-n2nncc2-c2ccco2)cc1)c1cc2ccccc2oc1=O,n,40µM,n,n,50µM,x
Cc1cc2nc(C3CCCCC3)c(CC(C)(C)C)n2c(C)c1Br,x,x,x,x,n,n
CC(C)C(NC(=O)c1ccccc1Br)c1ccccc1 (centres undefined),n,n,n,n,n,n
SMILES,PGK inhibitor,TDP1 block,Tb PFK block,FEN1 inh,WRN helicase inh,PI5P4K alpha inh
N#Cc1cc2c(N)c(C(=O)Nc3ccccc3)sc2nc1N,x,n,n,x,x,x
Cc1cccc(-n2c(O)c(C=Nc3ccccc3-c3n[nH]c(=S)[nH]c3=O)c3ccccc3c2=O)n1,n,n,n,n,n,n
COc1cc(CC2COC(c3ccc(O)c(OC)c3)C2COC(C)=O)ccc1O (centres undefined),u,x,n,56µM,50µM,-94
O=C(O)c1ccccc1Nc1ccc(CCc2ccc(Cl)c(Cl)c2)cc1,x,n,x,x,x,x
O=C1NC(=S)SC1=Cc1ccccc1C(=O)O,x,x,x,x,n,-77.6
Cc1ccc(C(=O)NCC(=O)OCC(=O)c2ccc3ccccc3c2)cc1,x,n,x,n,x,x
COc1cc2cc3c4c(cc(OC)c(OC)c4c2cc1OC)CCN3C,x,n,x,x,x,x
O=Cc1cc(N=Nc2ccc(S(=O)(=O)O)cc2)ccc1O,n,x,x,n,u,-76
CCN(CC)/[N+]([O-])=N/OCOC(=O)c1ccccc1OC(C)=O,x,x,x,n,x,x
CCCCCOC(=O)Nc1nc(=O)n(C2O[C@H](C)[C@@H](O)[C@@H]2O)cc1F (some centres undefined),x,n,x,x,x,x
CC1=NN(c2nc(-c3ccc(C)cc3)cs2)C(=O)C1N=Nc1ccccc1O (centres undefined),n,n,n,n,n,n
O=C1CC(SC(=S)C2CCCC2=O)C(=O)N1 (centres undefined),u,x,x,x,35µM,-80
c1coc(-c2nc3cc4ccccc4cc3nc2-c2ccco2)c1,x,u,x,5.6µM,x,x
Cc1cc2c(s1)c1cnn(Cc3cccc(Cl)c3)c(=O)c1n2C,x,n,x,x,x,x
N#C/C(=C\c1ccc[nH]1)C(=O)Nc1ccccc1[N+](=O)[O-],n,x,u,n,n,-65
C#CCn1c(=O)c2c(nc(/C=C/c3cccc(OC)c3)n2C)n(CCCOP(=O)(O)O)c1=O,x,n,x,x,x,x
